Article PMC7862700, “An all-to-all approach to the identification of sequence-specific readers for epigenetic DNA modifications on cytosine”

Assays:
Test in all cases: DAPPL (digital affinity profiling via proximity ligation, sequencing); 10 mM Tris-HCl pH 7.5, 50 mM NaCl, 1 mM DTT, 4% glycerol, room temperature, 30 min; GST-TFs on glutathione beads, 16-mer random dsDNA library, 0.1% formaldehyde crosslink after washing; high values mean tight binding
FEV = target: T1, FEV (Homo sapiens, UniProt Q99581 1-238); conditions: protein: recombinant; tags: N-terminal GST; dsDNA, one strand shown
T1 sequence: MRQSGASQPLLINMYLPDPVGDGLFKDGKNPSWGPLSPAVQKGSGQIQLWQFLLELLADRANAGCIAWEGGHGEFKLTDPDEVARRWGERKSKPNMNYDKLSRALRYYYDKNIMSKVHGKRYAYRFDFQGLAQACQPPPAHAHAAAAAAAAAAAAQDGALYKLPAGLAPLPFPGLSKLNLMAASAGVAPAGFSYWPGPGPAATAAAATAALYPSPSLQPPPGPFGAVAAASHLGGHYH
Outline: (§1)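 Beads coated with glutathione captured GST-fused human transcription factors that had been expressed in yeast, and the factors were then given DNA barcodes and pooled with a tag-only sample. The pools were incubated with 200 nmole of a random double-stranded 16-mer DNA library in Tris/NaCl/DTT/glycerol buffer for 30 min at room temperature, washed, crosslinked with 0.1% formaldehyde and proximity-ligated with BsaI/T4 ligase at 37 °C for 1 h. PCR amplification and Illumina NextSeq500 sequencing came last. Binding signal is each hexamer's read frequency for a factor divided by its frequency for the tag-only sample.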

ETV5 = ETV5 (Homo sapiens, UniProt P41161 1-510); conditions: protein: recombinant; tags: N-terminal GST; dsDNA, one strand shown
ETV5, sequence (P41161 whole entry): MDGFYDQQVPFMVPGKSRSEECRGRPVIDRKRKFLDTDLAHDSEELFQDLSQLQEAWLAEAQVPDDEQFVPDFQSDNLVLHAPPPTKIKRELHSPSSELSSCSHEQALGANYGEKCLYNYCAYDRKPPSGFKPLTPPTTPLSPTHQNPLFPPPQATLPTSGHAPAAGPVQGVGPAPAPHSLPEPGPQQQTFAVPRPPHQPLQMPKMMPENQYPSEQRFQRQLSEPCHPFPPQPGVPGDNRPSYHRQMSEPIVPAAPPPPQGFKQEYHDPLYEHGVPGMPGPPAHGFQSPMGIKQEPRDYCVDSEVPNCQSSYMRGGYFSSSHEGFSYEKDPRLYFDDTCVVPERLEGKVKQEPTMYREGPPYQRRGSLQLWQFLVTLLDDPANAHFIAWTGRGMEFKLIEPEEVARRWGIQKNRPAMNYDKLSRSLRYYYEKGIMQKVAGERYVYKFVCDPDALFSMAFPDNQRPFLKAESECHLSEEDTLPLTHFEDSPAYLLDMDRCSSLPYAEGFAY
Outline: as §1

HSF1 = HSF1 (Homo sapiens, UniProt Q00613 1-529); conditions: protein: recombinant; tags: N-terminal GST; chain copies: 3; dsDNA, one strand shown
HSF1, sequence (Q00613 whole entry): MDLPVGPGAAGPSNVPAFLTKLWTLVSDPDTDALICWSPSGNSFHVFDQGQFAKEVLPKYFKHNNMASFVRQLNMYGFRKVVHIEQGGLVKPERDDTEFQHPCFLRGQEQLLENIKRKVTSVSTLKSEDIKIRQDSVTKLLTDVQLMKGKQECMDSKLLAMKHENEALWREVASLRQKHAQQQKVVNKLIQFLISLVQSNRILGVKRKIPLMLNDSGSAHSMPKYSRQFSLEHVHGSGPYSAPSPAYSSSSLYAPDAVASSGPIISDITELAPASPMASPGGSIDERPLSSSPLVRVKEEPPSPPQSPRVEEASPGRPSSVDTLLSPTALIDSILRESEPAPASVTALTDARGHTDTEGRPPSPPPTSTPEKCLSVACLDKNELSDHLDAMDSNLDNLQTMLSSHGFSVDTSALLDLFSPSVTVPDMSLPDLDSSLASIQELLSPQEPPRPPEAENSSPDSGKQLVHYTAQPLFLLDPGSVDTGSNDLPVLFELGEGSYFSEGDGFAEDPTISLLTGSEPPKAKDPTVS
Outline: as §1

SPIC = target: T2, SPIC (Homo sapiens, UniProt Q8N5J4 1-248); conditions: protein: recombinant; tags: N-terminal GST; dsDNA, one strand shown
T2 sequence: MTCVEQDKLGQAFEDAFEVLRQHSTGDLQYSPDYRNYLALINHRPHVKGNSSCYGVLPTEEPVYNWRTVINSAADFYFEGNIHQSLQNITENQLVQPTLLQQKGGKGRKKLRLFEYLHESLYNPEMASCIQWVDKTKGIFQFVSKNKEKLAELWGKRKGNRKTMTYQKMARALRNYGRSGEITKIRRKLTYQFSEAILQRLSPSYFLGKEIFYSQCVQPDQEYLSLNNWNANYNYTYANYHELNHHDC
Outline: as §1

ELF4 = ELF4 (Homo sapiens, UniProt Q99607 1-663); conditions: protein: recombinant; tags: N-terminal GST; dsDNA, one strand shown
ELF4, sequence (Q99607 whole entry): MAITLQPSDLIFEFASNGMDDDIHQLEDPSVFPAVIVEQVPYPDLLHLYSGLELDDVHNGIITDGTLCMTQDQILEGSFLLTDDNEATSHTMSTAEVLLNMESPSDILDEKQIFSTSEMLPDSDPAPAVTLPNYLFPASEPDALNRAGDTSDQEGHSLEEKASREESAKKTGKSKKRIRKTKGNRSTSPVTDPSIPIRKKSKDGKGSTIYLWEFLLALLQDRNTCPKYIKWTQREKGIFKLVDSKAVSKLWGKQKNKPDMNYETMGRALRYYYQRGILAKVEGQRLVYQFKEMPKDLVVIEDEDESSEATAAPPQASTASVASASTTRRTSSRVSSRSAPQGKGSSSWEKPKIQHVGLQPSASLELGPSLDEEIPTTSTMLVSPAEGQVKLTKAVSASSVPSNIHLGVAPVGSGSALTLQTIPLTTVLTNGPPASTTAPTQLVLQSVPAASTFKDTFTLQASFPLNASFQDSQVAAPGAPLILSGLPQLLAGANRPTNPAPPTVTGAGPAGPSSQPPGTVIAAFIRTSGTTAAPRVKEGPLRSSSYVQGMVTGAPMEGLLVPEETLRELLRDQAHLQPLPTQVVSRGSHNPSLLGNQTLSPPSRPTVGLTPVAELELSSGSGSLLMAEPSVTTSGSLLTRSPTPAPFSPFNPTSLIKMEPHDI
Outline: as §1

ELK4 = target: T3, ELK4 (Homo sapiens, UniProt P28324-2 1-405); conditions: protein: recombinant; tags: N-terminal GST; dsDNA, one strand shown
T3 sequence: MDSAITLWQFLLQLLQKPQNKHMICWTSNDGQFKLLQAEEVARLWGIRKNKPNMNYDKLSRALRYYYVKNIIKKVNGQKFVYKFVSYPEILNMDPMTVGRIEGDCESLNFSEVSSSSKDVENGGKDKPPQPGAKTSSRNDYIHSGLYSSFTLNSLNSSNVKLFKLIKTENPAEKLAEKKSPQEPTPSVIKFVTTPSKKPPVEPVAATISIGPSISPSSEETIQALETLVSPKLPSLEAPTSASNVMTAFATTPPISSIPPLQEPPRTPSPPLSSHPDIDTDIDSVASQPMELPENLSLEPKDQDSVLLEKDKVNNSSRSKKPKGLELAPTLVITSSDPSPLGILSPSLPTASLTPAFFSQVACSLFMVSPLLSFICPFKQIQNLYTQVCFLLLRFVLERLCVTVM
Outline: as §1

ETV2 = target: T4, ETV2 (Homo sapiens, UniProt O00321 1-342); conditions: protein: recombinant; tags: N-terminal GST; dsDNA, one strand shown
T4 sequence: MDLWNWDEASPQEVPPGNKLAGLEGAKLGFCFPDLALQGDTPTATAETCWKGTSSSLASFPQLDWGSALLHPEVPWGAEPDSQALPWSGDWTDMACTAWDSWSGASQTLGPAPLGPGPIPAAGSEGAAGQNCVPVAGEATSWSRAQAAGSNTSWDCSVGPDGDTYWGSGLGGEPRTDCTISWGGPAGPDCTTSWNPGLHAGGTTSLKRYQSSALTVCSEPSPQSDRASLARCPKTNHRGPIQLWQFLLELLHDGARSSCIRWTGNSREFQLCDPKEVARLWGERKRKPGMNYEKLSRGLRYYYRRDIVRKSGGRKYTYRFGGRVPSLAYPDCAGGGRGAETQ
Outline: as §1

ELF3 = target: T5, ELF3 (Homo sapiens, UniProt P78545 1-371); conditions: protein: recombinant; tags: N-terminal GST; dsDNA, one strand shown
T5 sequence: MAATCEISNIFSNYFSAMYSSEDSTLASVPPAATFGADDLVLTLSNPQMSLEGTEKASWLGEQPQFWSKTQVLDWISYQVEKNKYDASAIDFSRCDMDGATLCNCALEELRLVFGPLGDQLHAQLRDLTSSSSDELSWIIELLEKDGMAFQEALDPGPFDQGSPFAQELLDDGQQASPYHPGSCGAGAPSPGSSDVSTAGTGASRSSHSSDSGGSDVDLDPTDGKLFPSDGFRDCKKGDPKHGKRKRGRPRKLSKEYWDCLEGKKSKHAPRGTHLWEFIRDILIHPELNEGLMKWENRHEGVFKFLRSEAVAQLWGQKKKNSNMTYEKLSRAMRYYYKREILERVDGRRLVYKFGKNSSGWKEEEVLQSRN
Outline: as §1

CRX = CRX (Homo sapiens, UniProt O43186 1-299); conditions: protein: recombinant; tags: N-terminal GST; dsDNA, one strand shown
CRX, sequence (O43186 whole entry): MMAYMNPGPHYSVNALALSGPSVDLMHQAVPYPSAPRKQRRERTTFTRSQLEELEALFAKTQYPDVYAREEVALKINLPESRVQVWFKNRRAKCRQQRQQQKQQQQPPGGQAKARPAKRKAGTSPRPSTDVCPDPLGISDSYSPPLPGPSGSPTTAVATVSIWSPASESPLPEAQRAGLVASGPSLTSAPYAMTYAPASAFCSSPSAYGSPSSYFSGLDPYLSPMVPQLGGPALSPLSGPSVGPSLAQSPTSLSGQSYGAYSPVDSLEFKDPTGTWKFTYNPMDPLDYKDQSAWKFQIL
Outline: as §1

ETV1 = ETV1 (Homo sapiens, UniProt P50549 1-477); conditions: protein: recombinant; tags: N-terminal GST; dsDNA, one strand shown
ETV1, sequence (P50549 whole entry): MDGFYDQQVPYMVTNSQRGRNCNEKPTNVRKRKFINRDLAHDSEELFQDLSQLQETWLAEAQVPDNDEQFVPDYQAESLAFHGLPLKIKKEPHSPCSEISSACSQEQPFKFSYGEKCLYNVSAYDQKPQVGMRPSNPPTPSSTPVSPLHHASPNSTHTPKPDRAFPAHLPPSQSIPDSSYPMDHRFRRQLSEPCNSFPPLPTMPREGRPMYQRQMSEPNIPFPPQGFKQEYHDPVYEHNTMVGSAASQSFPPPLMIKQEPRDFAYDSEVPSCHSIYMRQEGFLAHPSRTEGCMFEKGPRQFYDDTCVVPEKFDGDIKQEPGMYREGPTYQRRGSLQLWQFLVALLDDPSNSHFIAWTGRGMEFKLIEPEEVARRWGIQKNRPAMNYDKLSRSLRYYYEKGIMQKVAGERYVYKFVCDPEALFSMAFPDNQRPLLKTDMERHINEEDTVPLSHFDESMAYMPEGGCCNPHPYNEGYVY
Outline: as §1

ERF = target: T6, ERF (Homo sapiens, UniProt P50548 1-548); conditions: protein: recombinant; tags: N-terminal GST; dsDNA, one strand shown
T6 sequence: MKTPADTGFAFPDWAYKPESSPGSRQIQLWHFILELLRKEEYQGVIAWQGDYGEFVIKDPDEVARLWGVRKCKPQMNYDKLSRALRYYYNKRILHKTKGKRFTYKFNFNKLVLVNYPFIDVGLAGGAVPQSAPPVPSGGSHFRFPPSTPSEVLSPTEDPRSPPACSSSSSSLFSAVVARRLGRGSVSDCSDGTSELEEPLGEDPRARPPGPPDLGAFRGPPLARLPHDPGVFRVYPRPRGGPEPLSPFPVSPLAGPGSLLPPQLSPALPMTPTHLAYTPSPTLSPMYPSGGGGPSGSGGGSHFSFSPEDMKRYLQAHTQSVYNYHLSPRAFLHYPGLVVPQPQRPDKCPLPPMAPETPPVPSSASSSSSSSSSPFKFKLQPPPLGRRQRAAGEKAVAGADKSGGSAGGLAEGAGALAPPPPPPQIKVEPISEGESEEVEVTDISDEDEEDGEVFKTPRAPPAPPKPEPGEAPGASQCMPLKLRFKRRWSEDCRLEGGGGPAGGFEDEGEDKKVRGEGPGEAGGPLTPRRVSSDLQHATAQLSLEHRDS
Outline: as §1

ETV3L = target: T7, ETV3L (Homo sapiens, UniProt Q6ZN32 1-361); conditions: protein: recombinant; tags: N-terminal GST; dsDNA, one strand shown
T7 sequence: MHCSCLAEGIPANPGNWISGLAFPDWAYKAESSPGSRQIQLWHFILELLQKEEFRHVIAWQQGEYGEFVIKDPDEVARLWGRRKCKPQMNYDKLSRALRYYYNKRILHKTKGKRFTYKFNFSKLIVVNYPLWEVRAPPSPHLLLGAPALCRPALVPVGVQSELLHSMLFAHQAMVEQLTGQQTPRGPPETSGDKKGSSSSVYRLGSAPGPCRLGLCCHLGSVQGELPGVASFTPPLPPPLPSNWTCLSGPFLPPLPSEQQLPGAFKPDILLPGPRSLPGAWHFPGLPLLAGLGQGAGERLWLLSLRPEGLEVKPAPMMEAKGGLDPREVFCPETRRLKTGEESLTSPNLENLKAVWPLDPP
Outline: as §1

ETS2 = target: T8, ETS2 (Homo sapiens, UniProt P15036 1-469); conditions: protein: recombinant; tags: N-terminal GST; dsDNA, one strand shown
T8 sequence: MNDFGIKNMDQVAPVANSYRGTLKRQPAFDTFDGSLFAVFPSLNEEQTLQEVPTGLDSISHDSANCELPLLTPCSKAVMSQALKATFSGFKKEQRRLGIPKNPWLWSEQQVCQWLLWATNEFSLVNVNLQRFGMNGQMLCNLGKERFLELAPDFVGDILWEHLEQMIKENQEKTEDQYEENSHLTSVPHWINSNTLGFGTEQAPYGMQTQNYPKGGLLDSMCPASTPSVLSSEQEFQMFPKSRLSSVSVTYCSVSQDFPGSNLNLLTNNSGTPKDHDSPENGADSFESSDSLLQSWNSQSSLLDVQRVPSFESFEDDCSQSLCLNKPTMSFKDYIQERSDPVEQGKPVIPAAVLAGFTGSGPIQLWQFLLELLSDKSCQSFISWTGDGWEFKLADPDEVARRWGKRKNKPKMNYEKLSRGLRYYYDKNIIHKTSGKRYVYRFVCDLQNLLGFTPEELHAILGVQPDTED
Outline: as §1

SPDEF = target: T9, SPDEF (Homo sapiens, UniProt O95238 1-335); conditions: protein: recombinant; tags: N-terminal GST; dsDNA, one strand shown
T9 sequence: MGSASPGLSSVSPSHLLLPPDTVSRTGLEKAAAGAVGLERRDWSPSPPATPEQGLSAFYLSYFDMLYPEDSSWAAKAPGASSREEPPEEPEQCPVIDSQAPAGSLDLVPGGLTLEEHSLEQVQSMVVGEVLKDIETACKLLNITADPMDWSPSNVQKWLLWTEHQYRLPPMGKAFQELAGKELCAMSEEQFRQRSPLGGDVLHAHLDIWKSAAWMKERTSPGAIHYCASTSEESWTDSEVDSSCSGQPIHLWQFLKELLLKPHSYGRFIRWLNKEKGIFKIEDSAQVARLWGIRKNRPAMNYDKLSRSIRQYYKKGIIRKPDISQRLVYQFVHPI
Outline: as §1

ETV7 = target: T10, ETV7 (Homo sapiens, UniProt Q9Y603 1-341); conditions: protein: recombinant; tags: N-terminal GST; dsDNA, one strand shown
T10 sequence: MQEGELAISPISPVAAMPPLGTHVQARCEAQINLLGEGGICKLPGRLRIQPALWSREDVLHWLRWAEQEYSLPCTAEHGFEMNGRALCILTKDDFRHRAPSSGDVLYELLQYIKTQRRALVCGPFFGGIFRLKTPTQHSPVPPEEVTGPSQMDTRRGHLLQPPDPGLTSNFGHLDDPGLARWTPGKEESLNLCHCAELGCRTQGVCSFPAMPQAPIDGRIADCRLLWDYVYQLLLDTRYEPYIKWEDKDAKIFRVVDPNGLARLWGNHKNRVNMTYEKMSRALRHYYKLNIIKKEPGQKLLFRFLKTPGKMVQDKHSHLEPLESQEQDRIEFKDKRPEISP
Outline: as §1

ELF5 = target: T11, ELF5 (Homo sapiens, UniProt Q9UKW6-2 1-255); conditions: protein: recombinant; tags: N-terminal GST; dsDNA, one strand shown
T11 sequence: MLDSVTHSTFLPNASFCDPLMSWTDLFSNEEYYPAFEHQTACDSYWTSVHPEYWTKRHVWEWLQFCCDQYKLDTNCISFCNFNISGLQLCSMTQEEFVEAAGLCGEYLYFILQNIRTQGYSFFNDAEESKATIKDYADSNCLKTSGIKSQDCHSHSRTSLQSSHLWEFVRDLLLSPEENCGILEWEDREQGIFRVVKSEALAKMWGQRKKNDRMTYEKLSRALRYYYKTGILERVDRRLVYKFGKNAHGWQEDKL
Outline: as §1

ETV3 = target: T12, ETV3 (Homo sapiens, UniProt P41162-2 1-143); conditions: protein: recombinant; tags: N-terminal GST; dsDNA, one strand shown
T12 sequence: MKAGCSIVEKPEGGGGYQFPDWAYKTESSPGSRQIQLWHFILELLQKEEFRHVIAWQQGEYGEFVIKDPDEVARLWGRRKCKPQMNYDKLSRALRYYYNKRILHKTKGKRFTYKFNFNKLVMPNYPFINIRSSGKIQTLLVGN
Outline: as §1

ETV6 = ETV6 (Homo sapiens, UniProt P41212 1-452); conditions: protein: recombinant; tags: N-terminal GST; dsDNA, one strand shown
ETV6, sequence (P41212 whole entry): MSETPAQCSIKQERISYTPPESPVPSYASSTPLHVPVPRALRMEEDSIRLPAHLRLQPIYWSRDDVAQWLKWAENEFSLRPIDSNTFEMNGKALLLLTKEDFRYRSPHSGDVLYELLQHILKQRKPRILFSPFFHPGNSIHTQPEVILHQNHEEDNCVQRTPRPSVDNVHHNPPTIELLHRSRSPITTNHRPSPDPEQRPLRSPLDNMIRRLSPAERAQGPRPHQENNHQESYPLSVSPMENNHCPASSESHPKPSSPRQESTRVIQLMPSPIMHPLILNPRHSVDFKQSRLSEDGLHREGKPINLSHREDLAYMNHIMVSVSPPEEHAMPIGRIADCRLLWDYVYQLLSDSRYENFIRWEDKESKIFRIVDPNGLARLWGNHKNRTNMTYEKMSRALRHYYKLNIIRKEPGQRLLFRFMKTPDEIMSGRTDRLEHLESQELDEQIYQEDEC
Outline: as §1

## ACATAT
FEV
  binding signal: 1.29 fold enrichment (6-mer frequency, TF over GST control)
ETV5
  binding signal: 1.32 fold enrichment (6-mer frequency, TF over GST control)
HSF1
  binding signal: 1.04 fold enrichment (6-mer frequency, TF over GST control)
SPIC
  binding signal: 1.36 fold enrichment (6-mer frequency, TF over GST control)
ELF4
  binding signal: 1.3 fold enrichment (6-mer frequency, TF over GST control)
ELK4
  binding signal: 1.22 fold enrichment (6-mer frequency, TF over GST control)
ETV2
  binding signal: 1.28 fold enrichment (6-mer frequency, TF over GST control)
ELF3
  binding signal: 1.25 fold enrichment (6-mer frequency, TF over GST control)
CRX
  binding signal: 1.12 fold enrichment (6-mer frequency, TF over GST control)
ETV1
  binding signal: 1.26 fold enrichment (6-mer frequency, TF over GST control)
ERF
  binding signal: 1.34 fold enrichment (6-mer frequency, TF over GST control)
ETV3L
  binding signal: 1.29 fold enrichment (6-mer frequency, TF over GST control)
ETS2
  binding signal: 1.27 fold enrichment (6-mer frequency, TF over GST control)
SPDEF
  binding signal: 1.38 fold enrichment (6-mer frequency, TF over GST control)
ETV7
  binding signal: 1.37 fold enrichment (6-mer frequency, TF over GST control)
ELF5
  binding signal: 1.2 fold enrichment (6-mer frequency, TF over GST control)
ETV3
  binding signal: 1.28 fold enrichment (6-mer frequency, TF over GST control)
ETV6
  binding signal: 1.21 fold enrichment (6-mer frequency, TF over GST control)
